This is part of a sample that, as a whole, favours compounds with a hit. Of some 83,000 tested, about 20% had one in any assay.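 Step 1: grow cells in 96-well plates. Step 2: add test compound at a single concentration. Step 3: incubate 48 h. Step 4: record percent growth.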
Columns and labels:
Assay in all cases: NCI-60 one-dose screen, 48 h (100 = growth as untreated, 0 = no growth, -100 = all killed)
Conditions in all cases: 10 µM unless noted; active = growth percent below 10; inactive = the rest
DU-145 prostate = tested on: DU-145 prostate
MALME-3M melanoma = tested on: MALME-3M melanoma
MDA-MB-231 breast = tested on: MDA-MB-231 breast
RXF 393 renal = tested on: RXF 393 renal
SF-268 CNS = tested on: SF-268 CNS
SF-295 CNS = tested on: SF-295 CNS
SF-539 CNS = tested on: SF-539 CNS
UACC-257 melanoma = tested on: UACC-257 melanoma
M14 melanoma = tested on: M14 melanoma
HCT-15 colon = tested on: HCT-15 colon
HT29 colon = tested on: HT29 colon
SNB-75 CNS = tested on: SNB-75 CNS
SNB-19 CNS = tested on: SNB-19 CNS
U251 CNS = tested on: U251 CNS
SK-MEL-5 melanoma = tested on: SK-MEL-5 melanoma
UACC-62 melanoma = tested on: UACC-62 melanoma
LOX IMVI melanoma = tested on: LOX IMVI melanoma
SK-MEL-28 melanoma = tested on: SK-MEL-28 melanoma
PC-3 prostate = tested on: PC-3 prostate
K-562 leukemia = tested on: K-562 leukemia

Measured: growth

Cc1c(Cl)cccc1NS(=O)(=O)c1ccccc1
inactive: DU-145 prostate 143% | MALME-3M melanoma 124% | MDA-MB-231 breast 102% | RXF 393 renal 95.3% | SF-268 CNS 104% | SF-295 CNS 95.2% | SF-539 CNS 102% | UACC-257 melanoma 95.1% | M14 melanoma 105% | HCT-15 colon 97.3% | HT29 colon 99.8% | SNB-75 CNS 87.9% | SNB-19 CNS 106% | U251 CNS 106% | SK-MEL-5 melanoma 96.7% | UACC-62 melanoma 102% | LOX IMVI melanoma 104% | SK-MEL-28 melanoma 99%

CCOC(=O)c1cnn2c(-c3ccc(Cl)cc3)nc(NCc3ccccc3)nc12
inactive: DU-145 prostate 44.6% | MALME-3M melanoma 64.6% | MDA-MB-231 breast 77.5% | RXF 393 renal 40.7% | SF-268 CNS 28.8% | SF-295 CNS 58.9% | SF-539 CNS 10.7% | UACC-257 melanoma 96.2% | M14 melanoma 86.8% | HCT-15 colon 47.7% | HT29 colon 51% | SNB-75 CNS 70.3% | SNB-19 CNS 63.5% | U251 CNS 32.2% | PC-3 prostate 63% | SK-MEL-5 melanoma 86% | UACC-62 melanoma 63.4% | LOX IMVI melanoma 39.7% | SK-MEL-28 melanoma 86.7%

CSc1nc(N)c(CNC(C)c2ccccc2)c(=O)n1C (stereo not given)
inactive: DU-145 prostate 118% | K-562 leukemia 96.2% | MDA-MB-231 breast 114% | RXF 393 renal 98.9% | SF-268 CNS 106% | SF-295 CNS 117% | SF-539 CNS 94.9% | UACC-257 melanoma 90.2% | M14 melanoma 97.5% | HCT-15 colon 104% | HT29 colon 105% | SNB-19 CNS 98.9% | U251 CNS 95% | PC-3 prostate 101% | SK-MEL-5 melanoma 113% | UACC-62 melanoma 98.8% | LOX IMVI melanoma 92.3% | SK-MEL-28 melanoma 109%

N#Cc1c(N)nc2c(nnn2-c2cccc(Br)c2)c1N
inactive: DU-145 prostate 109% | MALME-3M melanoma 115% | MDA-MB-231 breast 89% | RXF 393 renal 111% | SF-268 CNS 97.1% | SF-295 CNS 107% | SF-539 CNS 105% | UACC-257 melanoma 106% | HCT-15 colon 104% | HT29 colon 102% | SNB-75 CNS 97.6% | SNB-19 CNS 95.9% | U251 CNS 93% | PC-3 prostate 91.6% | SK-MEL-5 melanoma 96.4% | UACC-62 melanoma 95.6% | LOX IMVI melanoma 102% | SK-MEL-28 melanoma 117%

CN(C)CCC(O)(Cc1ccccc1)c1ccccc1 (stereo not given)
inactive: K-562 leukemia 103% | MALME-3M melanoma 114% | MDA-MB-231 breast 108% | RXF 393 renal 117% | SF-295 CNS 103% | SF-539 CNS 103% | UACC-257 melanoma 111% | HCT-15 colon 108% | HT29 colon 103% | SNB-75 CNS 102% | SNB-19 CNS 112% | PC-3 prostate 92.9% | SK-MEL-5 melanoma 108% | UACC-62 melanoma 117% | LOX IMVI melanoma 99.2% | SK-MEL-28 melanoma 112%

Cc1ccc(C)c2c1C(=O)OC2=O
inactive: K-562 leukemia 78.9% | MALME-3M melanoma 87.8% | MDA-MB-231 breast 106% | RXF 393 renal 127% | SF-268 CNS 98.8% | SF-295 CNS 96.2% | SF-539 CNS 99.7% | UACC-257 melanoma 102% | M14 melanoma 102% | HCT-15 colon 101% | HT29 colon 93.1% | SNB-75 CNS 91.2% | SNB-19 CNS 107% | U251 CNS 104% | PC-3 prostate 97.7% | SK-MEL-5 melanoma 102% | UACC-62 melanoma 101% | LOX IMVI melanoma 98.4% | SK-MEL-28 melanoma 92.9%

O=[N+]([O-])c1ccccc1C(O)Cc1ccc2ccccc2n1 (stereo not given)
inactive: K-562 leukemia 108% | MALME-3M melanoma 89.6% | MDA-MB-231 breast 68.3% | RXF 393 renal 91.2% | SF-268 CNS 93.1% | SF-295 CNS 103% | SF-539 CNS 98.4% | UACC-257 melanoma 93.3% | M14 melanoma 90% | HCT-15 colon 105% | HT29 colon 112% | SNB-75 CNS 85.8% | SNB-19 CNS 101% | U251 CNS 96.9% | PC-3 prostate 95.5% | SK-MEL-5 melanoma 89.9% | UACC-62 melanoma 82.6% | LOX IMVI melanoma 93% | SK-MEL-28 melanoma 92.9%

C[C@@H]1CC[C@@H]2[C@@H]1[C@H](OC(=O)/C=C/c1ccccc1)[C@]1(CCCOCCOCCOCCOC(=O)CCCC[C@@H]3SC[C@@H]4NC(=O)N[C@@H]43)C[C@@H](OC(=O)CO)[C@@]2(C)O1
inactive: DU-145 prostate 103% | MALME-3M melanoma 99.6% | MDA-MB-231 breast 106% | RXF 393 renal 108% | SF-268 CNS 102% | SF-295 CNS 107% | SF-539 CNS 103% | UACC-257 melanoma 109% | HCT-15 colon 106% | HT29 colon 98.1% | SNB-75 CNS 88.8% | SNB-19 CNS 106% | U251 CNS 105% | PC-3 prostate 97.7% | SK-MEL-5 melanoma 105% | UACC-62 melanoma 102% | LOX IMVI melanoma 106% | SK-MEL-28 melanoma 108%

Source: PubChem BioAssay (NCI)
